Laboratory results: PubChem BioAssay (NCATS)
Values joined by “and” are separate entries in the source; they are usually repeats but may differ in a detail not shown here. Identical values can stand only once. Inconclusive results are not listed. Active and inactive are the calls of the source. Unless noted, calls come from the whole dose curve; as a rule, active = well fitted curve in the direction sought with a large enough effect; inconclusive = small, poorly fitted or top-dose-only effect, or another doubt; inactive = no such curve, though single readings can be large; an effect the other way counts as inactive or inconclusive.

Key:
[1] = Cell Viability - N2a (AID 540); details: N2a mouse neuroblastoma cell viability; activity change, negative = cytotoxicity: at 92.2 µM (top of the series);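 note: plate controls were DMSO alone for no effect and tamoxifen control for full effect; nearly all actives have a fitted effect of over 45% in size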
Method in brief: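 CellTiter-Glo ATP luminescence, read 20 min after reagent at room temperature, reported viability following 40 h compound treatment at 37 °C. N2a mouse neuroblastoma cells seeded 1500/well; Hill equation gave AC50.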

[2] = Cell Viability - H-4-II-E (AID 543);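 note: cells exposed to compound for 40 hours; % is set by controls: 0 for no effect and ±100 for the full control effect; nearly all actives have a fitted effect of over 35% in size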
Method in brief: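 CellTiter-Glo luminescence (intracellular ATP) measured after 40 h compound exposure at 37 °C in H-4-II-E rat hepatoma cells seeded at 1500/well. Values are AC50s fitted with the standard Hill equation.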

[3] = Cell Viability - SH-SY5Y (AID 544); details: SH-SY5Y neuroblastoma cell viability; viability change, negative = cytotoxic: at 92.2 µM (top of the series);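 note: cells exposed to compound for 40 hours; 0% = DMSO alone and -100% = 100 µM tamoxifen; nearly all actives have a fitted effect of over 55% in size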
Method in brief: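 Cytotoxicity measured via ATP-dependent luciferase luminescence (CellTiter-Glo) following 40 h, 37 °C exposure of 1500 SH-SY5Y cells per well. Concentration-response data were fitted with the standard Hill equation to give AC50.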

[4] = Cell Viability - LYMP2-004 (AID 966);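 note: plate controls were DMSO only for no effect and tetraoctylammonium bromide control for full effect; nearly all actives have a fitted effect of over 65% in size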
Method in brief: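 AC50 values come from Hill modelling of concentration-dependent loss of intracellular ATP, measured by CellTiter-Glo luminescence. Human LYMP2-004 lymphoblastoid cells (2500/well) were exposed to compound for 24 h at 37 C.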

[5] = Cell Viability - LYMP2-011 (AID 969);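 note: 0% = DMSO only and full inhibition = 92 µM tetraoctylammonium bromide; nearly all actives have a fitted effect of over 60% in size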
Method in brief: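 Cytotoxicity qHTS with ATP content as read-out: lymphoblastoid cells (2500/well) exposed to compound for 24 h at 37 C, then luciferase luminescence measured. Concentration-response data fitted with the standard Hill equation to give AC50.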

[6] = Cell Viability - LYMP2-007 (AID 979);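 note: cells exposed to compound for 24 h before reading; 0% = DMSO only and the negative end = 92 µM tetraoctylammonium bromide; nearly all actives have a fitted effect of over 60% in size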
Method in brief: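 AC50 values come from Hill-equation fits of luminescent intracellular ATP (CellTiter-Glo, 30 min, room temperature) following 24 h compound exposure at 37 C. Cells: LYMP2-007 lymphoblastoid line, 2500 per well, in complete culture medium.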

[7] = Cell Viability - LYMP2-008 (AID 980); note: % is set by controls: 0 for no effect and ±100 for the full control effect; nearly all actives have a fitted effect of over 60% in size
Method in brief: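 Cytotoxicity determined from ATP-dependent luciferase luminescence (CellTiter-Glo) following 24 h compound exposure of human lymphoblastoid LYMP2-008 cells at 37 C. Concentration-response data fitted to the Hill equation to give AC50.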

[8] = molecular target: Vitamin D3 receptor (Homo sapiens) (UniProt P11473); assay: qHTS assay for small molecule agonists of vitamin D receptor signaling (AID 588543; calls by dose curve;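 note: 0% = DMSO basal and 100% = reference agonist control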)
Sequence of Vitamin D3 receptor (Homo sapiens) (P11473 whole entry, looked up): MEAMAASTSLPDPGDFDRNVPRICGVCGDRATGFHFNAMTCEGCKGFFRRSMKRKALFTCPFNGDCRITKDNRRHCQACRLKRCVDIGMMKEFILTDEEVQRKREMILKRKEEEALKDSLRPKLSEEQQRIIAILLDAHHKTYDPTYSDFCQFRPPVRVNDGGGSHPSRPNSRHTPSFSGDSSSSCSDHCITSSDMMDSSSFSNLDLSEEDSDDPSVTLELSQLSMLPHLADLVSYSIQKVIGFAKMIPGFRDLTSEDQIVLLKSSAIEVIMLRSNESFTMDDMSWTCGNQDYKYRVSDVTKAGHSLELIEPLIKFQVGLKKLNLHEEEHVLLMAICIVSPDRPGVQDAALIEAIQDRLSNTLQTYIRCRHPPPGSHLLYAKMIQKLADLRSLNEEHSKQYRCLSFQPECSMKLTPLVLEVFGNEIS
Method in brief: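 qHTS in agonist mode: compound titrations stimulate a VDR-driven β-lactamase reporter in HEK293T cells over 16 h at 37 °C. Response normalized to 50 nM 1α,25-dihydroxyvitamin D3 = 100%, DMSO = 0%; Hill fitting gives EC50 and maximal response.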

[9] = molecular target: Tumor necrosis factor (Homo sapiens) (UniProt P01375); assay: qHTS assay to identify small molecules that stimulate Tumor Necrosis Factor-alpha (TNF-alpha) secretion (AID 651757; active = well fitted curve in the direction sought with a large enough effect in the signal ratio; the % refers to the signal ratio; note: 0% is about no effect)
Sequence of Tumor necrosis factor (Homo sapiens) (P01375 whole entry, looked up): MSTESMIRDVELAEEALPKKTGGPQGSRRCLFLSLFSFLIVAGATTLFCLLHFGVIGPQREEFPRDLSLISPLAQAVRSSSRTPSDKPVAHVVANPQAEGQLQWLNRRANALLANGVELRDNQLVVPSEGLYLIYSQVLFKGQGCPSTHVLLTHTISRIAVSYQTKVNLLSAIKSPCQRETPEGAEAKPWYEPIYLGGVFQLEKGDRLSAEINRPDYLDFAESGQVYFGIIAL
Method in brief: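 Secreted TNF-alpha quantified by TR-FRET sandwich of two labeled anti-TNF-alpha antibodies, incubated 3 hr at room temperature. Preceded by 17 hr, 37 C compound treatment of THP-1 cells at 3000 cells/well.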

[10] = molecular target: Mitogen-activated protein kinase 10 (Mus musculus) (UniProt Q61831); assay: JNK3 AlphaScreen Assay (AID 530; active = well fitted curve in either direction with a large enough effect, not every such curve was filed as active;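 note: kinase came from lysate of stimulated human HepG2 cells; signal reports phosphorylation of biotinylated GST-cJun 1-79 at Ser73 with 10 µM ATP; % is set by controls: 0 for no effect and ±100 for the full control effect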)
Method in brief: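 Activity was read by AlphaScreen after JNK3-containing HepG2 lysate (cytokine pre-activated) phosphorylated biotinylated GST-cJun with 10 uM ATP at room temperature. Phospho-Ser73 cJun antibody with Protein-A acceptor beads provided detection.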

[11] = qHTS assay for small molecule antagonists of peroxisome proliferator-activated receptor delta signaling (AID 588535); details: HEK293T PPARd-UAS-bla, beta-lactamase FRET ratio, 18 h; 460 nm channel;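 note: cells co-treated with a PPAR-delta agonist as stimulator during compound exposure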
Method in brief: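 Fluorescence from CCF4-loaded GeneBLAzer PPAR-delta-UAS-bla HEK293T cells (2 hrs RT loading) quantified reporter inhibition after an 18 hr, 37 C compound exposure across a titration.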

[12] = molecular target: Peroxisome proliferator-activated receptor gamma (Homo sapiens) (UniProt P37231); assay: qHTS assay for small molecule agonists of peroxisome proliferator-activated receptor gamma signaling (AID 588536; active = well fitted curve in the direction sought with a large enough effect in the signal ratio, with a control signal flat, not every such curve was filed as active; the % refers to the signal ratio;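 note: 0% = DMSO basal wells and 100% = rosiglitazone at 2 µM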)
Sequence of Peroxisome proliferator-activated receptor gamma (Homo sapiens) (P37231 whole entry, looked up): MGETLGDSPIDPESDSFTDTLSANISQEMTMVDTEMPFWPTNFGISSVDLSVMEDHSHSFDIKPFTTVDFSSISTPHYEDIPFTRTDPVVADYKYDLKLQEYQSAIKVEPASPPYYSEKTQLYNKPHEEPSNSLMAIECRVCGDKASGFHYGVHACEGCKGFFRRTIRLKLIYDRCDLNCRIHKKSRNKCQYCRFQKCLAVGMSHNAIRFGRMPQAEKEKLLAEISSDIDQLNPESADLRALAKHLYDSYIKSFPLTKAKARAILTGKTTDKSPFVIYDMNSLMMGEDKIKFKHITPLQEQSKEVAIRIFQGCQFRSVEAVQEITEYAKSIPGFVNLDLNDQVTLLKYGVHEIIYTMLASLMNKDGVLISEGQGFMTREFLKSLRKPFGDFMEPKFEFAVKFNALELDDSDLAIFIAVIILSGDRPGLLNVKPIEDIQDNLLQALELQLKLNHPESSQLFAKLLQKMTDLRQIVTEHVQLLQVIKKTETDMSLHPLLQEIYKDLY
Method in brief: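 Cells were plated and held 6–6.5 h at 37 C, then compounds were added as a titration series. After a further 16 h, CCF4 dye was loaded for 2 h at room temperature and emission at 460/530 nm recorded.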

[13] = molecular target: Retinoic acid receptor RXR-alpha (Homo sapiens) (UniProt P19793); assay: qHTS assay for small molecule agonists of retinoid X receptor alpha signaling (AID 588544; calls by dose curve;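 note: 0% = DMSO basal wells and 100% = reference agonist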)
Sequence of Retinoic acid receptor RXR-alpha (Homo sapiens) (P19793 whole entry, looked up): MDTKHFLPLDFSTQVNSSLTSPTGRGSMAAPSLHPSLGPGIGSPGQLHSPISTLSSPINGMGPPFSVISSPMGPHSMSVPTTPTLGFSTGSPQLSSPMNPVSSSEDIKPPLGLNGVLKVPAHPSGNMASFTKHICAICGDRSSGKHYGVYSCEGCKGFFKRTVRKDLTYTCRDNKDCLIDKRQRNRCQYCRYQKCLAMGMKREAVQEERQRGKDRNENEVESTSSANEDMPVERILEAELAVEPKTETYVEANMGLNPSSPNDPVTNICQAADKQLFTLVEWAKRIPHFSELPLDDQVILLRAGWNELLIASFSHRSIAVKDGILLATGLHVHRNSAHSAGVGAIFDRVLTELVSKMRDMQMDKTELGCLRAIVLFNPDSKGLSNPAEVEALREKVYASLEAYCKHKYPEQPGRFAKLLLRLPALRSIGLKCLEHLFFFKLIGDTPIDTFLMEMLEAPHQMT

[14] = qHTS assay for small molecule activators of the p53 signaling pathway (AID 651743; active = well fitted activation curve with a large enough effect in the signal ratio, not every such curve was filed as active; the % refers to the signal ratio; note: % of control where 0% means no effect); details: HCT-116 p53RE-bla, beta-lactamase FRET ratio, 16 h; activation: stronger effect = higher value
Method in brief: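 Following 16 hours of compound exposure at 37 C, HCT-116 cells bearing the p53RE-bla reporter were loaded with LiveBLAzer B/G FRET substrate for 2 hours at room temperature and fluorescence intensity was recorded.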

[15] = qHTS assay to identify small molecules that stimulate interleukin-8 (IL-8) secretion (AID 651758; active = well fitted activation curve with a large enough effect in the signal ratio; the % refers to the signal ratio; note: potency is the fitted concentration of half-maximal effect; for activation: 0% is about no effect)
Method in brief: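 Compounds are added to THP-1 cells (2000 per well) and left 16 hrs at 37 C. A labeled anti-IL-8 antibody pair is then added, and IL-8 secretion is measured by time-resolved FRET after 1-3 hrs at room temperature.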

[16] = qHTS assay for small molecule agonists of the antioxidant response element (ARE) signaling pathway measured by Nrf2-dependant transcriptional activity (AID 720636; active = well fitted curve in the direction sought with a large enough effect in the repeat runs; an effect the other way counts as inactive or inconclusive; note: % of control where 0% means no effect)
Method in brief: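 Nrf2-dependent transcription read as ONE-Glo luciferase signal from ARE-luc HepG2 reporter cells after 16 hr compound treatment at 37 C, 5% CO2, in assay medium with 1% dialyzed FBS.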

[17] = molecular target: Bile acid receptor (Homo sapiens) (UniProt Q96RI1); assay: qHTS assay for small molecule antagonists of farnesoid X receptor signaling (AID 588526; calls by dose curve; note: potency is the fitted concentration of half-maximal effect)
Sequence of Bile acid receptor (Homo sapiens) (Q96RI1 whole entry, looked up): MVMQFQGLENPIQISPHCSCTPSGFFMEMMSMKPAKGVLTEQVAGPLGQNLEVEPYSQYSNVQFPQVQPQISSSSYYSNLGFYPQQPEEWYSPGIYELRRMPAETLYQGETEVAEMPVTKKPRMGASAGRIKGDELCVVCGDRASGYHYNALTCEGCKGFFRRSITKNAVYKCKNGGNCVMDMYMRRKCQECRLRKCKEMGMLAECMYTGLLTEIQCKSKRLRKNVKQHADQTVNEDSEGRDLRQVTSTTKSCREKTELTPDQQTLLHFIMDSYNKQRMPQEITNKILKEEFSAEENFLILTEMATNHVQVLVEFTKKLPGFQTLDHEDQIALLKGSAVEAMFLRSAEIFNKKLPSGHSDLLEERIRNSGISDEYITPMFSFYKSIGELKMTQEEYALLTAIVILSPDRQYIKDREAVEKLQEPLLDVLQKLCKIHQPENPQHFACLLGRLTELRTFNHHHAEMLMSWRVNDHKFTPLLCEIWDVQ
Method in brief: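 Antagonist mode: titrated compounds tested against chenodeoxycholic acid stimulation (normalized to 50 uM CDCA and DMSO) in GeneBLAzer HEK293T cells for 16 h. Beta-lactamase read by CCF4 fluorescence; IC50 from Hill fits.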

[18] = molecular target: Peroxisome proliferator-activated receptor gamma (Homo sapiens) (UniProt P37231); assay: qHTS assay for small molecule antagonists of peroxisome proliferator-activated receptor gamma signaling (AID 588537; active = well fitted inhibition curve with a large enough effect in the signal ratio, with a control signal flat, not every such curve was filed as active; the % refers to the signal ratio;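 note: reporter cells co-stimulated with 50 nM rosiglitazone agonist during compound treatment; % of control where 0% means no effect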)
Method in brief: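 Fluorescence at 460 and 530 nm (405 nm excitation) reported beta-lactamase cleavage of CCF4 after 2 h room-temperature loading. HEK293 reporter cells in 1% charcoal/dextran-treated FBS had received compound and rosiglitazone for 16 h.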

[19] = Cell Viability - LYMP2-001 (AID 921);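 note: 0% = DMSO only and full inhibition = tetraoctylammonium bromide control wells; nearly all actives have a fitted effect of over 70% in size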
Method in brief: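 qHTS, 1536-well; lymphoblastoid cells, 24 hr compound, 37 C; ATP by CellTiter-Glo, 30 min RT; luminescence; Hill-fit AC50.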

CCCCCCN
inactive: activity change, negative = cytotoxicity [1] -7.51% | Potency [2] | Potency [3] | Potency [4] | Potency [5] | Potency [6] | Potency [7] | Potency [8] | Potency [9]

Nc1ccccc1O
active: Potency [15] 66.8 µM
17.2%: max response [11]
inactive: Potency [10] | Potency [5] | Potency [7] | outcome [12] | Potency [13] | activation [14] 17.3% | Potency [16]

c1c[nH]cn1
30.3%: max response [11]
inactive: Potency [3] | Potency [4] | Potency [5] | Potency [6] | Potency [7] | Potency [13] | Potency [9] | Potency [15] | Potency [16]

Cc1ccc2ccc3cccc4ccc1c2c34
active: Potency [17] 44.7 µM
18.4%: max response [11]
inactive: activity change, negative = cytotoxicity [1] -16.7% | Potency [7] | Potency [18] | Potency [13]

O=[N+]([O-])c1ccc(F)cc1F
inactive: Potency [10] | activity change, negative = cytotoxicity [1] -8.79% | Potency [3] | Potency [4] | Potency [7] | outcome [12] | Potency [13] | activation [14] -3.21% | Potency [9] | Potency [16]
10.2%: max response [11]

COc1ccc(C(=O)Nc2ccccc2)cc1[N+](=O)[O-]
inactive: Potency [10] | activity change, negative = cytotoxicity [1] -4% | Potency [19] | Potency [5] | Potency [7] | Potency [17] | Potency [18] | activation [14] -6.78%

O=C1OC(=O)c2ccccc21
-31.3%: max response [11]
inactive: Potency [10] | Potency [2] | Potency [19] | Potency [4] | Potency [5] | Potency [6] | Potency [17] | Potency [13] | activation [14] -3.66% | Potency [9] | Potency [16]

Brc1cc(Oc2cc(Br)c(Br)c(Br)c2Br)c(Br)c(Br)c1Br
14.5% and 36.5%: max response [11]
inactive: Potency [10] | activity change, negative = cytotoxicity [1] -25% | Potency [18] | Potency [13] | activation [14] -8.15% and -4.88% | Potency [16]

CCCCOC(=O)COc1ccc(Cl)cc1Cl
inactive: activity change, negative = cytotoxicity [1] 7.15% | Potency [2] | Potency [19] | Potency [4] | Potency [6] | Potency [17] | outcome [12] | Potency [18] | Potency [13] | activation [14] -0.84% and -2.7% | Potency [9] | Potency [15]

c1ccncc1
inactive: activity change, negative = cytotoxicity [1] -3.08% | Potency [19] | Potency [4] | Potency [7] | outcome [12] | Potency [18] | Potency [8] | activation [14] -0.205% | Potency [9]

OCC(CO)(CBr)CBr
0.13% and -4.24%: max response [11]
inactive: Potency [10] | activity change, negative = cytotoxicity [1] -2.21% | Potency [3] | Potency [6] | Potency [7] | Potency [17] | Potency [18] | Potency [9] | Potency [15] | Potency [16]
